From the supplement of paper PMC13380429
A number with no mark means an inactive call.

System: Vero E6 infected with SARS-CoV-2
Assay: inhibition of SARS-CoV-2 cytopathic effect; higher = more antiviral protection, active = above 15
Settings: 48 h

Structure (SMILES)	inhibition of SARS-CoV-2 cytopathic effect (1 nM)	inhibition of SARS-CoV-2 cytopathic effect (8.33 nM)	inhibition of SARS-CoV-2 cytopathic effect (100 nM)	inhibition of SARS-CoV-2 cytopathic effect (833.33 nM)	inhibition of SARS-CoV-2 cytopathic effect (10000 nM)
CCC[C@@H]1CC2=CC(=O)CC[C@]2(C)[C@H]2CC[C@@]3(C)[C@@H](CC[C@@]3(O)CCC(=O)O)[C@H]12	1.5%	15.1% (active)	3.45%	-4.91%	1.68%
CCC(=O)O[C@]1(C(=O)CCl)[C@@H](C)C[C@H]2[C@@H]3C[C@H](F)C4=CC(=O)C=C[C@]4(C)[C@@]3(F)[C@@H](O)C[C@@]21C [halobetasol-propionate]	-3.17%	-1.89%	-2.65%	1.32%	4.68%
c1cnc2cc3c(cc2n1)[C@@H]1CNC[C@H]3C1 [varenicline]	1.15%	1.67%	-1.63%	-1.66%	3.97%
CCCNC(=O)NS(=O)(=O)c1ccc(Cl)cc1 [chlorpropamide]	0.91%	0.48%	-1.08%	-0.4%	-2.67%
CC(C)[C@H](N)C(=O)OCCOCn1cnc2c(=O)nc(N)[nH]c21 [valaciclovir]	0.01%	0.27%	1.58%	0.1%	-2.93%
CCCC(C)(COC(N)=O)COC(=O)NC(C)C (stereo not given)	1.17%	2.25%	2.38%	4.43%	0.83%
O=C(Cn1ccnc1[N+](=O)[O-])NCCO [etanidazole]	0.32%	0.33%	4.88%	-1.27%	-0.88%
COc1ccc(NS(=O)(=O)c2sc3ccc(Cl)cc3c2C)cc1N1CCNCC1	0.93%	3.35%	0.86%	3.23%	-3.32%
O=C(c1c(F)ccc(NS(=O)(=O)N2CC[C@@H](F)C2)c1F)c1c[nH]c2ncc(-c3cnc(C4CC4)nc3)cc12	3.26%	-1.73%	-2.71%	-1.89%	-5.07%
N=C(N)NC(=O)Cc1c(Cl)cccc1Cl [guanfacine]	3.14%	4.91%	-3.11%	1.89%	-0.42%
CC(C)(C)NCC(O)COc1cccc2[nH]c(C#N)cc12 (stereo not given) [cyanopindolol]	1.56%	1.94%	0.47%	-2.7%	-1.96%
N=C(N)c1ccc(/N=N/Nc2ccc(C(=N)N)cc2)cc1 [diminazene-aceturate]	0.66%	-1.51%	-3.27%	-14%	2.42%
O[C@@H](COc1cccc2ncccc12)CN1CCN([C@@H]2c3ccccc3[C@@H]3[C@H](c4ccccc42)C3(F)F)CC1 [zosuquidar]	-0.36%	1.65%	0.11%	0.85%	-3.28%
CC1(C)C(=O)NC2=C1C(=O)C(=O)c1ccccc12	0.25%	-0.49%	-0.78%	1.58%	-10.5%
N=C(N)NC(=O)c1cnn(-c2cccc3ncccc23)c1C1CC1 [zoniporide]	-0.05%	3.39%	1.14%	3.55%	-1.51%
Cc1c(CN(C)C(=O)/C=C/c2cnc3c(c2)CCC(=O)N3)oc2ccccc12	0.18%	-1.15%	1.59%	0.21%	-1.4%
CCCCCCCCCCCCCCC[C@@H](O)[C@@H](N)CO [safingol]	3.01%	0.67%	1.42%	2.02%	-4.84%
CN1C(=O)COc2c(C(=O)NC3CN4CCC3CC4)cc(Cl)cc21 (stereo not given) [azasetron]	1.97%	1.89%	0.9%	-0.56%	-0.16%
C/N=C(/NC#N)NCCSCc1csc(NC(=N)N)n1 [tiotidine]	-3.61%	-1.47%	-1.51%	-3.05%	-1.02%

Structure (SMILES)	inhibition of SARS-CoV-2 cytopathic effect (1 nM)	inhibition of SARS-CoV-2 cytopathic effect (8.33 nM)	inhibition of SARS-CoV-2 cytopathic effect (100 nM)	inhibition of SARS-CoV-2 cytopathic effect (833.33 nM)	inhibition of SARS-CoV-2 cytopathic effect (10000 nM)
NC(=O)c1cccc(N)c1 [3-amino-benzamide]	-2.7%	-0.97%	-0.7%	-1.13%	0.61%
CC[C@H](CC[C@@H](C)[C@H]1CC[C@H]2[C@@H]3CC=C4C[C@@H](O)CC[C@]4(C)[C@H]3CC[C@]12C)C(C)C [beta-Sitosterol]	0.66%	2.31%	1.23%	-2.15%	-1.08%
CC(C)C[C@@H](NC(=O)[C@H](C)NC(=O)CNC(=O)[C@@H](NC=O)C(C)C)C(=O)N[C@@H](C)C(=O)N[C@@H](C(=O)N[C@H](C(=O)N[C@@H](C(=O)N[C@@H](Cc1c[nH]c2ccccc12)C(=O)N[C@H](CC(C)C)C(=O)N[C@@H](Cc1c[nH]c2ccccc12)C(=O)N[C@H](CC(C)C)C(=O)N[C@@H](Cc1c[nH]c2ccccc12)C(=O)N[C@H](CC(C)C)C(=O)N[C@@H](Cc1c[nH]c2ccccc12)C(=O)NCCO)C(C)C)C(C)C)C(C)C [gramicidin]	0.05%	0.15%	0.36%	-1.18%	2.22%
CC[N+](CC)(CCCNC1=CC(=O)C(NCCC[N+](CC)(CC)Cc2ccccc2)=CC1=O)Cc1ccccc1 [benzoquinonium-dibromide]	-1.79%	1.05%	-2.22%	0.21%	-1.78%
O=C(O)Cc1ccc(OCCNC[C@H](O)c2ccccc2)cc1	2.57%	3.11%	0.37%	-0.56%	1.01%
Nc1nc(NC[C@H]2CC[C@H](CNS(=O)(=O)c3cccc4ccccc34)CC2)nc2ccccc12	-0.54%	-0.03%	0.19%	-0.88%	29.5% (active)
CN(C)C/C=C/C(=O)Nc1cc2c(Nc3ccc(F)c(Cl)c3)ncnc2cc1O[C@H]1CCOC1 [afatinib]	-2.03%	-3.01%	-5.33%	-8.01%	-9.49%
C=CCNc1ncnc2ccc(Br)cc12	2.47%	5.36%	4.33%	0.12%	0.96%
CNCCCOc1cc(F)c(-c2c(Cl)nc3ncnn3c2N[C@@H](C)C(F)(F)F)c(F)c1 [cevipabulin]	1.36%	1.13%	2.89%	6.1%	-0.76%
NS(=O)(=O)c1cccc2c1c([N+](=O)[O-])cc1nc(O)c(O)nc12	2.79%	2.79%	2.47%	1.7%	-1.01%
CC(C)(O)c1ccccc1CC[C@@H](SCC1(CC(=O)O)CC1)c1cccc(/C=C/c2ccc3ccc(Cl)cc3n2)c1 [montelukast]	0.18%	0.4%	-0.23%	-0.66%	-4.23%
CCOC(=O)[C@@H](N)CCC(=O)N[C@@H](CSCc1ccccc1)C(=O)N[C@@H](C(=O)OCC)c1ccccc1 [ezatiostat]	-0.49%	0.28%	1.7%	2.71%	0.41%
O=c1cc(-c2cccc3c2Sc2ccccc2S3)oc(N2CCOCC2)c1	2.07%	-2.3%	-0.67%	3.55%	-1.33%
Cc1nc(NC(=O)N2CCC[C@H]2C(N)=O)sc1-c1ccnc(C(C)(C)C(F)(F)F)c1 [alpelisib]	2.4%	0.48%	0.01%	-1.87%	0.02%
O=P(O)(O)C(O)(Cc1cnc2ccccn12)P(=O)(O)O [minodronic-acid]	-2.81%	-1.07%	-0.4%	2.46%	-1.52%
C[C@H]1[C@H](C)CC[C@]2(C(=O)O)CC[C@]3(C)C(=CC[C@@H]4[C@@]5(C)C[C@@H](O)[C@H](O)[C@@](C)(CO)[C@@H]5CC[C@]43C)[C@H]12 [asiatic-acid]	-2.75%	-0.62%	-0.32%	1.12%	-3.69%
O=P(O)(O)C(O)(Cc1cccnc1)P(=O)(O)O [risedronate]	-0.54%	-1.25%	-0.67%	3.13%	1.96%
O=C(Nc1nc(-c2cc(Cl)cs2)c(N2CCN(C3CCCCC3)CC2)s1)c1cnc(N2CCC(C(=O)O)CC2)c(Cl)c1 [avatrombopag]	2.06%	0.14%	0.09%	-3.82%	-0.97%
